Consider 25 sequences from the OligoGym collection.
Note: reference of the scale not given here.

The first test has as its target MYO1A. Description: pooled miR-30 sensor sort-seq; sequence = guide strand. The following applies: shRNA.
Sequence TTGATTCGATTCACTATCCAGT returned a sensor-assay potency score (higher = more potent) of -0.284.
TTCTCCTTGAACCTCACTGAGA registered a sensor-assay potency score (higher = more potent) of -1.61.
TTGTCTAAGACGTTTGTGGATG: the sensor-assay potency score (higher = more potent) is -0.839.
In the case of TAAGACATCACCAGCTTGCTGG, the sensor-assay potency score (higher = more potent) was -0.216.
TTGAGCTGCTTCACTAATCGGG: the sensor-assay potency score (higher = more potent) stood at 0.105.
Take TAGCACTTGTCGAATCTCCTCC: the sensor-assay potency score (higher = more potent) was found to be 0.419.
As to TAGTCCACCTTTGTCCACGGTA, the sensor-assay potency score (higher = more potent) is -0.661.
Turning to TTGTCGAATCTCCTCCTCCGAG, the sensor-assay potency score (higher = more potent) is -0.993.
For the sequence TAAATCTTCTGTATGAGTGTGG, the sensor-assay potency score (higher = more potent) turned out to be 0.504.
Turning to TTCCTCTTGCTCTTCTTTCAGG, the sensor-assay potency score (higher = more potent) is -0.825.
Sequence TTTTTGTAGCGTAGCTTGCTGT had a sensor-assay potency score (higher = more potent) of -0.784.

The target of a further test is MYO1D. Described as above. The following applies: shRNA.
As to TTAGTTTCTTGACAGCCTCTTT, the sensor-assay potency score (higher = more potent) was -0.583.
Same read-out and setting: next, TTTCTCAACCATATCTGTCTTA: 0.187.
Sequence TTGTTCTTGCTTCAGAACCAGC displayed a sensor-assay potency score (higher = more potent) of -1.43.
As to TATAGTTGTAGGATGAAAGGGA, the sensor-assay potency score (higher = more potent) was 0.615.
For TAGTAGAGAGCAATTCTGCTAT, the sensor-assay potency score (higher = more potent) stood at 0.00249.
For TAGATGTTCAACAACTTGTAAG, the sensor-assay potency score (higher = more potent) was -1.57.
On the same count and under the same terms, next, TTCAAAACTGTTGTTGTCGAAG: -0.485; TTGTTCTGAACCTCCTTGGAGT: -0.407.
For the sequence TTGAGCACAGGATTTGAACTGT, the sensor-assay potency score (higher = more potent) was found to be 0.338.
TTAAGTAAGATGATCCTTGGAG had a sensor-assay potency score (higher = more potent) of 0.286.
TTCAAGAAACATTTCATCGGTG came in with a sensor-assay potency score (higher = more potent) of 0.501.

A further test deals with MYO1F. Described as above. Particulars: shRNA.
TTGAGCACTGCCAAGTCGCCGA came in with a sensor-assay potency score (higher = more potent) of -0.541.
For the sequence TAGCACTCAGAGTCTCACCAAA, the sensor-assay potency score (higher = more potent) was -0.917.
Sequence TTCCGGTACATGTTGTCCGTGA had a sensor-assay potency score (higher = more potent) of 0.0719.
